Laboratory results reported in PubChem BioAssay (NCI).
This is part of a sample that, as a whole, favours compounds with a hit. Of some 83,000 tested, about 20% had one in any assay.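 Single-concentration screen, 48 h exposure, 96-well plates. Endpoint: percent growth. Below 10 = active.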 Unmarked numbers belong to inactive results. Calls of active or inactive are those of the source.

Assays:
Test in all cases: NCI-60 one-dose screen, 48 h (100 = growth as untreated, 0 = no growth, -100 = all killed)
Conditions in all cases: 10 µM
[1] = test system: BT-549 breast
[2] = test system: MDA-MB-435 melanoma
[3] = test system: SW-620 colon
[4] = test system: MCF7 breast
[5] = test system: HCT-116 colon
[6] = test system: HCC-2998 colon
[7] = test system: KM12 colon

Compound	growth [1]	growth [2]	growth [3]	growth [4]	growth [5]	growth [6]	growth [7]
Cc1ccc2oc3nc(C)c(C(=O)NCc4ccccc4)cc3c(=O)c2c1	95.1%	65.5%	77.5%	45.6%	60.6%	35.4%	28.6%
Cc1ccc(NC(=O)CSc2nc3ccccc3c(=O)n2CCc2ccccc2)c(C(=O)O)c1	96.8%	97.3%	109%	93.8%	92.7%	113%	110%
COc1ccc(-c2nn(-c3cccc(NC(=O)c4ccc(Cl)c(Cl)c4)c3)cc2-c2ccncc2)cc1Cl	95.4%	24.8%	81.5%	72.1%	69.6%	82%	55.8%
CN(CCc1ccccn1)c1ccccc1	104%	120%	111%	95.9%	101%	103%	104%
COc1ccc(C(=O)/C=C/c2cc(-c3cc(OC)c(OC)c(OC)c3)n[nH]2)cc1	14.4%	15.6%	-37.6% (active)	16.5%	-76.3% (active)	91.3%	-60.1% (active)
C=C(NC(=O)C(=C)NC(=O)c1csc(C2=NC3c4csc(n4)C4NC(=O)c5csc(n5)C(C(C)(O)C(C)O)NC(=O)C5CSC(=N5)/C(=C/C)NC(=O)C(C(C)O)NC(=O)c5csc(n5)C3(CC2)NC(=O)C(C)NC(=O)C(=C)NC(=O)C(=C)NC(=O)C(C(C)C)NC2C=Cc3c(C(C)O)cc(nc3C2O)C(=O)OC4C)n1)C(N)=O (stereo not given)	-35.1% (active)	-65.2% (active)	-8.45% (active)	19.8%	-49.5% (active)	-57.2% (active)	-88.1% (active)
CCN(CC)Cc1cc(Nc2ccnc3cc(Cl)ccc23)ccc1OC	110%	77.9%	64.1%	86.7%	69.1%	81%	83.5%
Clc1ccc(Nc2ccnc(NCCCNc3ccnc4cc(Cl)ccc34)n2)cc1	0.946% (active)	-87.3% (active)	-60.9% (active)	-89.8% (active)	-78.3% (active)	-88.9% (active)	-16.2% (active)
Cn1c(C(N)=O)cc2c1-c1nc(Nc3ccccc3)ncc1CCC2	33.7%	45%	57.2%	38.7%	25.8%	73.1%	7.9% (active)
S=C1SCC(c2ccccc2)S1 (stereo not given)	109%	102%	111%	99.4%	107%	114%	117%
CC(=O)c1cc(Br)ccc1O	110%	99.1%	102%	102%	112%	101%	102%
CCN(CC)CCOc1nc2ccc(OC)cc2c2c1-c1ccc(OC)cc1C2=O	65.1%	-22.7% (active)	-59.4% (active)	-58.6% (active)	-98.3% (active)	38.6%	-82% (active)
COc1ccc2nc3cc(Cl)ccc3c(NCCNCC(C)O)c2c1 (stereo not given)	88%	37.9%	19.9%	10.5%	13.1%	40.8%	25.5%
COc1ccc(OC)c(/C=C/c2nc(SCc3ccccc3)n(-c3ccc(Cl)cc3)n2)c1	61.8%	-24.9% (active)	28.2%	52.9%	20.2%	73.1%	31.1%
O=c1oc2cc(OS(=O)(=O)c3ccccc3)ccc2c2c1CCCCC2	59.9%	64.7%	44.2%	49.7%	29%	59.1%	41.1%
Cc1c(Cl)cccc1NC(=O)c1sc2nc3c(cc2c1N)C(=O)CCC3	49.9%	-43.6% (active)	18.3%	13.5%	14.3%	25.8%	11.1%
O=C(O)CCCCSc1ncnc2nc[nH]c12	106%	99.3%	109%	99.2%	103%	108%	102%
OCC1OC(n2cnc3c(N/N=C\c4ccccn4)ncnc32)C(O)C1O (stereo not given)	44.3%	23.6%	23.9%	16.8%	11.9%	10.9%	26.7%

Compound	growth [1]	growth [2]	growth [3]	growth [4]	growth [5]	growth [6]	growth [7]
FC(F)(F)c1ccc2nc(-c3nc(-c4ccccc4)n4ccccc34)[nH]c2c1	85.9%	87.5%	72%	38.3%	8.85% (active)	82.6%	52.4%
Cn1c([N+](=O)[O-])cnc1/C=C1\Oc2cc(Cl)ccc2C1=O	-32.6% (active)	-78% (active)	-47.3% (active)	19%	3.24% (active)	4.36% (active)	1.65% (active)
CN1CCC2(CC1)NC(=O)c1c(c3ccc(Cl)c(Cl)c3n1C)C2C#N (stereo not given)	84.9%	49.2%	83.9%	28.5%	43%	-1.84% (active)	106%
O=C(Nc1ccc(OS(=O)(=O)c2ccccc2)cc1)C12CC3CC(CC(C3)C1)C2	25.8%	72.6%	5.02% (active)	32%	32.8%	26.1%	28.4%
O=C(Nc1cccc(-n2cc(-c3ccncc3)c(-c3ccc(O)c(Cl)c3)n2)c1)c1ccc(Cl)c(Cl)c1	68.5%	47.2%	28.2%	35.5%	44.4%	54.3%	43.9%
CC(C)=CCc1cc(O)cc2c1OC(C=C(C)C)C1=C2C(=O)C2=C(C1=O)S(=O)(=O)CCN2 (stereo not given)	58.9%	-68.3% (active)	4.52% (active)	-50% (active)	-8.73% (active)	36.4%	69.2%
COc1cc(/C=C2\Oc3cc(OCC(=O)c4ccccc4)ccc3C2=O)cc(OC)c1OC	128%	103%	114%	99.1%	106%	120%	98.9%
CN(C)c1ccc(Cc2ccc(N(C)C)cc2Cl)c(Cl)c1	136%	109%	91.2%	111%	95.4%	96.8%	90.4%
O=C(N/N=C/c1cc2ccccc2c2ccccc12)c1cc(O)c(O)c(O)c1	49.4%	35.3%	25.4%	67.6%	26%	94.5%	83.2%
COc1cc(Cl)cc(-c2nn(-c3cccc(NC(=O)c4ccc(N5CCOCC5)c(C(F)(F)F)c4)c3)cc2-c2ccncc2)c1	73%	63.4%	69.2%	45.3%	47.7%	52.3%	38.4%
O=C1CC[C@@H]2CCCC[C@@H]2C1	136%	103%	108%	97.2%	104%	112%	112%
CCN1CCN(c2nc3ccccc3c3c(=O)c4ccccc4sc23)CC1	69%	47.9%	24%	28.3%	27.5%	57.2%	36.1%
CCOC(=O)C(NC(=O)C(Cl)Cl)C(O)c1ccccc1 (stereo not given)	112%	94.9%	100%	94.8%	85.3%	110%	110%
CC12O[C@H](C[C@@H](OC(=O)c3ccccc3)[C@H]1O)n1c3ccccc3c3c4c(c5c6ccccc6n2c5c31)C(=O)NC4=O	84.8%	60.2%	60.2%	69.3%	70.1%	87.2%	19.3%
O=C1C(=O)c2ccccc2C(O)=C1CCCc1ccc(C2CCCCCC2)cc1	58.2%	33.9%	32.9%	25.5%	24.6%	8.94% (active)	37.8%
Cn1c([N+](=O)[O-])cnc1/C=C1\Oc2ccccc2C1=O	-28.6% (active)	-86.8% (active)	-36.3% (active)	1.82% (active)	1.88% (active)	-73.6% (active)	-17.4% (active)
CSc1cc(SC)ncn1	104%	115%	103%	97.8%	102%	111%	108%
